# Out of some 190,000 compounds screened, about 1,300 (0.68%) were called active. The list comes from a sample in which actives are over-represented; it also holds similar structures and randomly drawn compounds. Unmarked numbers belong to inactive results. No stated cut-off is given here; in the data, active means inhibition above about 50%; inactive means the rest.
# Target: Mannose-6-phosphate isomerase (Homo sapiens) (UniProt P34949)
# Assay: MPI inhibition at elevated mannose 6-phosphate – biochemical, fluorescence intensity, high mannose 6-phosphate, primary screen (AID 1220)
# Conditions: recombinant PMI enzyme, coupled fluorescence intensity; at 20 µM; active compounds read high
# Mannose-6-phosphate isomerase (Homo sapiens), sequence (P34949 whole entry, looked up): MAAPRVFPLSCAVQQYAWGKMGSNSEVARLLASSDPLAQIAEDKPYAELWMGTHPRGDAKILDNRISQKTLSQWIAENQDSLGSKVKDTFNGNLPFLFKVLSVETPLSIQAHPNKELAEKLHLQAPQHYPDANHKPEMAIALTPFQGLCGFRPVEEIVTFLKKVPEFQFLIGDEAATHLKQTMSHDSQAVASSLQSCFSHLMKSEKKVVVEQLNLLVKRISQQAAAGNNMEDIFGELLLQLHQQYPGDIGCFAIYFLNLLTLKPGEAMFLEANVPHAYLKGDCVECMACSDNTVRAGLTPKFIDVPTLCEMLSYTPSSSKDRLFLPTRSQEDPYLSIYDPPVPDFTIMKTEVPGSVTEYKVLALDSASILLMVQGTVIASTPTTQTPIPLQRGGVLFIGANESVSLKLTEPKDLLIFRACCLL
row,Compound,inhibition
1,C[N+](C)(C)c1ccccc1,10.3%
2,COc1ccc(C(=O)C2CCCN(C3CSCCSC3)C2)cc1OC (stereo not given),8.3%
3,O=[N+]([O-])c1ccc(NCc2ccccc2)c2nonc12,43.9%
4,CC(O)CNc1ccc([N+](=O)[O-])c2cccnc12 (stereo not given),52.2% (active)
5,CCOC(=O)c1c(N)n(CCCOC(=O)c2ccco2)c2nc3ccccc3nc12,0.2%
6,COc1ccc(P2(=O)Nc3ccccc3N2)cc1,52.2% (active)
7,O=c1[nH]c(=S)n(Cc2ccc(F)cc2)c(O)c1C=NCC1CCCO1 (stereo not given),6.1%
8,CCOC(=O)c1c(-n2c(C)cc(/C=C3\C(=O)NC(=O)N(C)C3=O)c2C)sc2c1CCCC2,12.7%
9,O=C1C(=O)c2ccccc2-c2ccccc21,1.8%
10,CCOC(=O)c1c(NS(=O)(=O)c2ccccc2)n(CCCOC)c2nc3ccccc3nc12,44.9%
11,O=C1C(=O)c2cccc3cccc1c23,44.3%
12,CCC(C)NC(=O)c1c(N)n(CC2CCCO2)c2nc3ccccc3nc12 (stereo not given),64.3% (active)
13,O=C1/C(=C\c2ccc3c(c2)OCO3)N2CCC1CC2,5.7%
14,COc1ccc(NP(=O)(Nc2ccc(OC)cc2)Oc2ccccc2)cc1,-1.9%
15,CCOP(=O)(OCC)C(O)c1ccc(OC)c(OC)c1 (stereo not given),2.3%
16,O=C1/C(=C/c2cc([N+](=O)[O-])ccc2Cl)N2CCC1CC2,-0.3%
17,CCCCn1c(NS(=O)(=O)c2ccccc2)c(C(=O)OCC)c2nc3ccccc3nc21,42.5%
18,COc1ccc(-c2nc3ccccc3c(=O)n2-c2cccnc2)cc1,-2.9%
19,CN(C)C(=O)Oc1ccc(-c2nnco2)cc1,2.3%
20,COc1ccc(N=Cc2c(O)n(Cc3cccs3)c(=O)[nH]c2=O)cc1,0.9%
21,CCCCn1c(NC(=O)c2ccc(Br)o2)c(C(=O)OCC)c2nc3ccccc3nc21,56.4% (active)
22,Nc1c(C(=O)NC2CCCC2)c2nc3ccccc3nc2n1CC1CCCO1 (stereo not given),62.2% (active)
23,O=C(N=Nc1c(O)[nH]c(=O)[nH]c1=O)C1COc2ccccc2O1 (stereo not given),56.6% (active)
24,OC1(c2cccnc2)CC2CCC(C1)N2Cc1nnnn1Cc1ccccc1 (stereo not given),-8.1%
25,CC(C)CCNC(=O)c1c(N)n(CC2CCCO2)c2nc3ccccc3nc12 (stereo not given),23.9%

row,Compound,inhibition
1,CCCCn1c(N)c(C(=O)OCC2CCCO2)c2nc3ccccc3nc21 (stereo not given),12%
2,CCC(CO)Nc1ccc([N+](=O)[O-])c2cccnc12 (stereo not given),38.6%
3,O=C1/C(=C/c2cc3c(cc2Cl)OCO3)N2CCC1CC2,51% (active)
4,COc1cccc(C(=O)C2CCCN(Cc3ccon3)C2)c1 (stereo not given),8.8%
5,OCC12COC3c4ccccc4C(OC1)N32 (stereo not given),5.1%
6,O=[N+]([O-])c1ccc(NCCO)c2ncccc12,35.9%
7,CCN(CCNc1ccc([N+](=O)[O-])c2cccnc12)S(=O)(=O)c1ccccc1,8.2%
8,COc1ccccc1NC1(C#N)CCCCC1,38.8%
9,CCN(CCNc1ccc([N+](=O)[O-])c2cccnc12)S(=O)(=O)c1ccc(Cl)cc1,36.7%
10,CC(C)OC(=O)c1c(N)n(CC2CCCO2)c2nc3ccccc3nc12 (stereo not given),16.9%
11,CN1CCN(c2ccc(F)cc2N)CC1,-0.9%
12,CC(C)CCOC(=O)c1c(N)n(CC2CCCO2)c2nc3ccccc3nc12 (stereo not given),5.9%
13,CCN(CC)CCCN=C(C)c1c(O)n(C2CCCCC2)c(=O)[nH]c1=O,-9.1%
14,CCN(CC)CC(O)c1ccc(C2CCCC2)cc1 (stereo not given),-5.5%
15,COc1ccc(-c2cc(=NCCC(=O)O)c3cc(C)ccc3o2)cc1,3.9%
16,COc1cccc(NC(=O)CN2CC(c3ccccc3)CC2=O)c1 (stereo not given),-4.8%
17,CN1CCN(S(=O)(=O)c2cnc(Cl)c(Br)c2)CC1,10.5%
18,CC(C)(C)NC(=O)NC(=O)CN1CC=C(c2ccccc2)CC1,7.7%
19,Cn1ncnc2c(=O)n(C)c(=O)nc1-2,61.6% (active)
20,COc1ccc(N2C(=O)NC(=O)/C(=C/c3ccc4c(c3)Cc3ccccc3-4)C2=O)cc1,-32.8%
21,Nc1c(C(=O)OC2CCCCC2)c2nc3ccccc3nc2n1CC1CCCO1 (stereo not given),24.9%
22,O=C(N=Nc1c(O)[nH]c(=O)[nH]c1=O)C1COc2cc3ccccc3cc2O1 (stereo not given),51.7% (active)
23,O=[N+]([O-])c1ccc(N2CCOCC2)c2cccnc12,36.9%
24,O=C(c1ccccc1)c1ccc(N=Nc2c(O)[nH]c(=O)[nH]c2=O)cc1,-8.7%
25,CCN(CC)c1ccc([N+](=O)[O-])c2cccnc12,67.2% (active)

row,Compound,inhibition
1,O=c1[nH]c(O)c(N=Nc2ccc([N+](=O)[O-])cc2)c(=O)[nH]1,-7.5%
2,COCCNC(=O)c1c(NC(=O)c2ccc(Br)o2)n(Cc2ccccc2)c2nc3ccccc3nc12,46.5%
3,CN1C(=O)C(=Cc2ccccc2OCc2ccccc2Cl)C(=O)N(C)C1=O,-9.8%
4,COc1cccc(C2CC3C(=O)C=CC2N3Cc2ccccc2)c1 (stereo not given),61.2% (active)
5,Cc1cc2c(C(C)C)c(O)c(O)c(C=O)c2c(O)c1-c1c(C)cc2c(C(C)C)c(O)c(O)c(C=O)c2c1O,51.4% (active)
6,O=[N+]([O-])c1ccc(NCCCN2CCOCC2)c2ncccc12,57.5% (active)
7,Cc1nonc1OCCNc1ccc([N+](=O)[O-])c2cccnc12,33.9%
8,Cc1ccc(-c2nn(Cc3ccccc3)cc2C=O)cc1,3.6%
9,O=C(NCCCN1CCOCC1)C(Cl)(Cl)Cl,-7.8%
10,NCCNc1ccc([N+](=O)[O-])c2cccnc12,51.1% (active)
11,COc1cccc(CN2CCCCC2c2cccnc2)c1 (stereo not given),-2.6%
12,CCn1nc(-c2cccs2)nc2c(=O)n(C)c(=O)nc1-2,8.9%
13,CCC[N+]12CCC(CC1)C(=C(c1ccccc1)c1ccccc1)C2,5.9%
14,Cc1ccccc1NC1(C#N)CCCCC1,-0.6%
15,CC(NC(=O)Oc1ccccc1)C(c1cccs1)N1CCOCC1 (stereo not given),3%
16,CCn1nc(-c2ccccc2)nc2c(=O)n(C)c(=O)nc1-2,7.6%
17,O=C1CN=C(c2ccc(F)cc2)c2oc3ccccc3c2N1,-7.1%
18,O=C(c1ccc2c(c1)OCO2)C1CCCN(CC2CCCCC2)C1 (stereo not given),12.9%
19,O=C1/C(=C\c2cc3c(cc2Br)OCO3)N2CCC1CC2,19.8%
20,CCOC(=O)c1c(C)n(Cc2ccccc2)c2ccc(O)cc12,40.8%
21,Cc1cc(C=O)c(C)n1CC1CCCO1 (stereo not given),-8.4%
22,Cc1sc2ncn(CC(=O)NCCCC(=O)N3CCC4(CC3)OCCO4)c(=O)c2c1C,-1.4%
23,COc1ccc(OP(=O)(Nc2ccccc2)Nc2ccccc2)cc1,-14.6%
24,CCCCCCn1c(N)c(C(=O)NCCN2CCOCC2)c2nc3ccccc3nc21,23.2%
25,C=CCn1c(O)c(C(CC)=Nc2ccccc2NC(C)=O)c(=O)[nH]c1=O,0.5%

row,Compound,inhibition
1,O=C1/C(=C\c2cc3c(cc2Cl)OCO3)N2CCC1CC2,57.2% (active)
2,Cc1nonc1OCCNCCNc1ccc([N+](=O)[O-])c2cccnc12,39%
3,CCCCn1c(NS(=O)(=O)c2ccc(C)cc2)c(C(=O)OCC)c2nc3ccccc3nc21,52.3% (active)
4,CCCCCn1c(N)c(C(=O)NCCN2CCOCC2)c2nc3ccccc3nc21,51.4% (active)
5,O=[N+]([O-])c1ccc(N2CCCC2)c2ccncc12,47.4%
6,O=[N+]([O-])c1ccc(N2CCOCC2)c2ccncc12,55.8% (active)
7,CCC(=O)N1c2ccc(S(=O)(=O)CCC(=O)N3CCC4(CC3)OCCO4)cc2CC1C (stereo not given),-5.2%
8,O=c1[nH]c(O)c(N=Nc2ccc3c(c2)OCCO3)c(=O)[nH]1,2.6%
9,O=C1C=Cc2ccccc2C1=O,75.2% (active)
10,CC(NCc1ccccc1Cl)C(O)c1ccccc1 (stereo not given),-3.1%
11,CCCCn1c(N)c(C(=O)NCCN2CCOCC2)c2nc3ccccc3nc21,48.6%
12,Cc1cc(=O)n(-c2ccccc2)n1-c1ccccc1,-4.7%
13,CCCCCCC(=O)c1c(O)n(-c2ccccc2OC)c(=O)[nH]c1=O,-8.9%
14,CCOC(=O)C(NC(C)=O)C(OC(C)=O)c1cccc(N(CCCl)CCCl)c1 (stereo not given),-101%
15,CCN(CC)P(=S)(c1c(C)nc2ccccn12)c1c(C)nc2ccccn12,-6.3%
16,COc1ccc(NC2(C#N)CCCCC2)cc1,52.7% (active)
17,O=C(CN1CCOCC1)NCC(=O)Nc1ccc(Br)cc1C(=O)c1ccccc1,-0.3%
18,CCOP(=O)(OCC)C(c1ccccc1)N(C)C=O (stereo not given),1.8%
19,CC(C)OCCCNC(=O)c1c(N)n(CC2CCCO2)c2nc3ccccc3nc12 (stereo not given),22.1%
20,NC(=O)c1ccc(N=Nc2c(O)[nH]c(=O)[nH]c2=O)cc1,2.6%
21,O=C(Nc1ccc2c(c1)OCO2)c1cn(Cc2ccc(F)cc2)nn1,12.6%
22,CCCNC(=O)c1c(N)n(CC2CCCO2)c2nc3ccccc3nc12 (stereo not given),56.1% (active)
23,CCn1nc(/C=C/c2ccccc2)nc2c(=O)n(C)c(=O)nc1-2,46.6%
24,O=C1NC(=O)C2(Cc3ccccc3N3CCCC32)C(=O)N1 (stereo not given),-47.2%
25,O=C1/C(=C/c2ccc3c(c2)OCO3)N2CCC1CC2,-2.8%

# — PubChem BioAssay AID1220 (Sanford-Burnham Center for Chemical Genomics, 2008)
